Shown are actives, neighbours in structure and some others; about 4.6% of the full set was active somewhere.
D1 potentiator: enhances dopamine response at the human D1 receptor; HEK293 TREx D1 cells, calcium flux, dopamine EC20 potentiation; potentiation, % at 10 µM; hit rate 0.036% among 360,000; in the data active = potentiation above about 30%
D1 agonist: human D1 receptor agonism. AID 504660. hit rate 1% among 360,000. HEK293 T-REx D1 cells, calcium flux, agonist mode. P21728. activation, % at 2 µM
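Agonism was scored from calcium flux recorded over 180 s (1 read/s) after pintool compound addition, following a 10-cycle baseline. Cells were inducible force-coupled HEK293 TREx D1, plated overnight at 30 C and loaded with no-wash calcium dye.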
D1 antag: human D1 dopamine receptor antagonism; P21728; HEK293 TREx D1 cells, calcium flux, dopamine EC80; stronger effect = lower value; activity change, negative = inhibition, % at 10 µM; hit rate 3.2% among 360,000; in the data active = activity change below about -30%
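Calcium flux readout: force-coupled, inducible Hek293 Trex D1 line, cells induced overnight at 30 C with tetracycline, dye-loaded 30–90 min at RT. Antagonism scored against EC80 dopamine challenge given 180 s after compound.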
TRHR ag: agonists of human TRH receptor; P34981; TRHR cells, calcium flux fluo-8, FDSS agonist mode; activation, % at 2 µM; hit rate 0.18% among 360,000
Target sequence (P34981 whole entry, looked up): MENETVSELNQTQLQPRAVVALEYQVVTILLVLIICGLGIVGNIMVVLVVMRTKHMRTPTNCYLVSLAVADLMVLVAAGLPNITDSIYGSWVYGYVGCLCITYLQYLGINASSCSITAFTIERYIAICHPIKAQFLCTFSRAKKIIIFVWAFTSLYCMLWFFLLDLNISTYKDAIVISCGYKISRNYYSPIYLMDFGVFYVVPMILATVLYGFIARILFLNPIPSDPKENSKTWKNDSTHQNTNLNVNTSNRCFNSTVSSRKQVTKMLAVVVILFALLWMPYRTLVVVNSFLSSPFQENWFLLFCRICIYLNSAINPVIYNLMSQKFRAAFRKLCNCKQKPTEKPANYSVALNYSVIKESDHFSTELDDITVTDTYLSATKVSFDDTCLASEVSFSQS
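TRHR-expressing cells loaded with fluo-8 calcium dye; 23 nL library compound pin-transferred, kinetic FDSS fluorescence (Ex 480/Em 530) recorded about 180 s for agonist-induced calcium release, before a 10 nM TRH EC20 addition for potentiator mode.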
TRHR PAM: allosterically enhances the human TRH receptor; AID 493056; hit rate 0.66% among 360,000; enhancement, % at 2 µM; P34981; TRHR cells, fluo-8 calcium fluorescence, EC20 TRH enhancement; in the data active = enhancement above about 30%
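TRHR-expressing cells loaded with fluo-8 calcium dye were read kinetically (ex 480/em 530) during compound addition, then stimulated with an EC20 of TRH (10 nM final). Enhancement of the Gq-mediated intracellular calcium response was scored.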
A number is an active result; – = inactive; · = no result given; ! = not confirmed by another sample. Cut-off read from the data, not from the text of the source, unless noted: active = activation above about 30%; inactive = the rest.

SMILES	D1 potentiator	D1 agonist	D1 antag	TRHR ag	TRHR PAM
COc1ccc(Cl)cc1NC(=O)Cn1c(=O)n(Cc2cccs2)c(=O)c2cccnc21	–	–	–	–	–
CC(C)(C)NC(=O)CN(C(=O)CCN1CCCc2ccccc21)C(C)(C)C	–	–	–	–	–
OC(COc1ccc(OCC(O)CN2CCCCC2)cc1)CN1CCCCC1 (configuration not stated)	–	–	–	–	–
COc1ccc(OCC(O)CN2CCN(c3ccccc3)CC2)cc1 (configuration not stated)	–	–	–	–	–
COc1cc(OC)cc(C(=O)Nc2ccc(C(=O)c3ccncc3)cc2)c1	–	–	-38.3	–	–
COc1ccccc1NC(=O)c1ccc(-c2nn(C)c(=O)c3ccccc23)cc1	–	–	–	–	–
Cc1nc(-c2cccc(F)c2)sc1CCNC(=O)c1ccc(F)c(F)c1	–	–	–	–	30
Cc1ccc(CNC(=O)Cn2cc(S(=O)(=O)Cc3ccccc3F)c3ccccc32)cc1	–	31.7	–	–	–
COc1ccc(OCCOC(=O)c2ccc(F)c(S(=O)(=O)N3CCOCC3)c2)cc1	–	–	-63.6	–	–
CCOc1c(Br)cc(C(N)=O)cc1OCc1ccccc1	–	–	–	–	–
Cc1ccc(C)c(NC(=O)Cn2cc(S(=O)(=O)NC(C)C)c(S(=O)(=O)NC(C)C)c2)c1	–	–	–	–	–
Cc1ccc(-n2nnnc2SCC(=O)c2c(N)n(C3CC3)c(=O)[nH]c2=O)c(C)c1	·	–	–	–	–
COc1cccc(N2C(=O)Nc3ccc(Br)cc3C2(O)C(=O)NCCCN(C)C)c1 (configuration not stated)	–	–	–	–	–
COc1ccccc1N1CCN(C(=O)c2cc3c(s2)-c2ccccc2OC3)CC1	–	–	–	–	–
COc1ccc(Nc2nc(NCc3ccco3)nc(N/N=C/c3ccccc3F)n2)cc1	–	–	-42.1	–	–
Cc1cn2c(=O)cc(COC(=O)COc3ccc(C)c(C)c3)nc2s1	–	–	-38	–	–
CCOc1ccccc1CNCc1c(C(=O)O)c(C)n(Cc2ccc(Cl)cc2)c1C	–	–	-67	–	–
COC(=O)c1cccc(NC(=O)Nc2ccc(Cl)cc2)c1	–	–	-35	–	–
CC(=O)N(Nc1ccccc1)c1ccccc1	–	–	-52	–	–
CC(O)CNCCOc1ccccc1OCc1ccccc1 (configuration not stated)	–	–	–	–	–
Cc1cc(C)n(C(=O)c2ccc(NC(=O)CC(C)C)cc2)n1	–	–	-94	–	–
Cc1cc2c(s1)c1cnn(Cc3ccc(F)c(F)c3F)c(=O)c1n2C	–	–	–	–	–
Cc1cc(C)c(OCCN(C)C)c(Cl)c1	–	–	-38.0	–	–
Cc1cc(=O)n2[nH]c(-c3ccc(C(C)(C)C)cc3)cc2n1	–	–	–	–	–
O=C(NCC12CC3CC(CC(C3)C1)C2)c1cc2nc(-c3ccc(F)cc3)cc(C(F)(F)F)n2n1	–	–	–	–	–
SMILES	D1 potentiator	D1 agonist	D1 antag	TRHR ag	TRHR PAM
CCc1ccc(NC(=O)CC(c2ccc(C)cc2)N2Cc3ccccc3C2=O)cc1 (configuration not stated)	–	–	–	–	–
COc1cccc(NC(=O)C2(S(=O)(=O)c3ccc(Cl)cc3)CC2)c1	–	–	–	–	–
Nc1c(Cl)cc(C2=NCCn3nc4cc(C(F)(F)F)ccc4c32)cc1Cl	–	–	–	–	–
CCc1ccc(O)c(CNCCNCc2cc(CC)ccc2O)c1	–	31	–	–	–
C/C(=N\NC(=O)c1c(Cl)cnn1C)c1ccc(NC(=O)c2ccc(Br)o2)cc1	–	–	-43.2	–	–
COc1ccc(NC(=S)Nc2cccc(C(F)(F)F)c2)c(C)c1	–	–	·	–	–
COC(=O)c1ccccc1NC1c2ccccc2C(=O)N1c1cccnc1 (configuration not stated)	–	–	–	–	–
Cc1ccc(C)c(NC(=O)CCN2CCCCC2)c1	–	–	–	–	–
O=C(Nc1ccc(C(F)(F)F)cc1)N1CCN(c2ccnc3cc(Cl)ccc23)CC1	–	–	-37	–	–
O=S(=O)(c1ccc(Br)cc1)c1nc(-c2ccco2)oc1SCc1ccccc1F	–	–	–	–	–
COc1ccccc1/C=C/c1nc(C#N)c(N2CCN(c3ccccc3)CC2)o1	–	–	–	–	–
CCCc1cc(=O)oc2cc(OC(=O)CN3C(=O)NC4(CCCC4)C3=O)ccc12	–	–	–	–	–
N/C(=N\N=C\c1ccc([N+](=O)[O-])cc1)c1nonc1N	–	–	-43	–	–
CCOc1ccc(C(C)NC(=O)Nc2ccc(F)cc2F)cc1 (configuration not stated)	–	–	-76.7	–	–
CC(C)CC1NC(=O)N(CC(=O)NC2CCCc3ccccc32)C1=O (configuration not stated)	–	–	-36.3	–	–
COc1cc2c(cc1OC)CN(C(=O)c1cccc(S(=O)(=O)N3CCc4ccccc43)c1)CC2	–	–	-34	–	–
C1=C(CCNc2ncnc3c2[nH]c2ccccc23)CCCC1	–	–	-34.4	–	–
Cc1ccc(N(CC(=O)NCCc2ccc(Cl)cc2)S(=O)(=O)c2c(C)noc2C)cc1	–	–	-34!	–	–
CC(=O)c1nc(N2C(=O)CC(Cc3cc(C)cc(C)c3)C2=O)sc1C (configuration not stated)	–	–	–	–	–
COc1ccccc1NC(=O)NCCN1CCN(c2cccc(Cl)c2)CC1	–	–	-40!	–	–
COCCNC(=O)C1CCN(Cc2cc3ccccc3n2Cc2ccc(C)cc2)CC1	–	–	–	–	–
Cc1cc(C)cc(-n2c(C)nc3cc(C(=O)NCc4ccc(F)cc4)ccc32)c1	–	–	–	–	–
Cc1cccc(NC(=O)CCNS(=O)(=O)c2ccc(Cl)cc2)c1	–	–	–	–	–
CCC(c1nnnn1C(C)(C)CC)N(CCN1CCOCC1)Cc1cc2cc(C)ccc2[nH]c1=O (configuration not stated)	–	–	–	–	–
CC(=O)c1cc(-c2ccccc2)n(CCC(=O)NC(C)c2ccccc2)c1C (configuration not stated)	–	–	–	–	–
SMILES	D1 potentiator	D1 agonist	D1 antag	TRHR ag	TRHR PAM
CCOc1ccc(CCNC(=O)Cn2c(-c3cccs3)cc3ccccc32)cc1	–	–	–	–	–
COC(=O)c1ccc(CSc2ccc3nnc(-c4ccc(OC)cc4)n3n2)o1	–	–	–	–	–
COc1ccc2c(c1)C(C)=CC(C)(C)N2S(=O)(=O)c1ccc(Br)cc1	–	–	-30	–	–
CC1CN(C(=O)C(C)N2CCN(c3ccccc3Cl)CC2)CC(C)O1 (configuration not stated)	–	–	-37	–	–
O=C(/C=C/c1cccc([N+](=O)[O-])c1)N1CCN(c2ccccc2F)CC1	–	–	-58	–	–
CCN(CCN(C)C)C(=O)C1CCN(S(=O)(=O)c2c(C)noc2/C=C/c2ccccc2F)CC1	–	–	-37	–	–
COc1ccc(-n2ncc3c(NCc4ccco4)ncnc32)cc1	–	–	–	–	–

Screening results: PubChem BioAssay, National Center for Advancing Translational Sciences (NCATS)
